Each structure is given as a SMILES string. Records with an inconclusive call do not appear. Calls of active or inactive are those of the source. Unless noted, calls follow the shape of the dose curve; as a rule, active = well fitted curve in the direction sought with a large enough effect; inconclusive = small, poorly fitted or top-dose-only effect, or another doubt; inactive = no such curve, though single readings can be large; an effect the other way counts as inactive or inconclusive.

The target of assay [1] is Rap guanine nucleotide exchange factor 3 (Homo sapiens) (UniProt O95398). In words: Confirmatory qHTS for antagonist of cAMP-regulated guanine nucleotide exchange factor 3 (EPAC1) (AID 1645880). Also: nearly all actives have a fitted effect of over 55% in size. Also: potency is read from the fitted curve at half-maximal effect. The procedure, abridged: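 Released BODIPY-GDP fluoresces less than Rap1-bound BODIPY-GDP; the signal is followed at 480/540 nm at 5-min intervals over 30 min, after 5 min at room temperature. Reactions contain 100 nM EPAC1, 250 nM RAP1B-BODIPY-GDP and 50 uM GDP; results are normalized to ATA and DMSO.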
Sequence of Rap guanine nucleotide exchange factor 3 (Homo sapiens) (O95398 whole entry, looked up): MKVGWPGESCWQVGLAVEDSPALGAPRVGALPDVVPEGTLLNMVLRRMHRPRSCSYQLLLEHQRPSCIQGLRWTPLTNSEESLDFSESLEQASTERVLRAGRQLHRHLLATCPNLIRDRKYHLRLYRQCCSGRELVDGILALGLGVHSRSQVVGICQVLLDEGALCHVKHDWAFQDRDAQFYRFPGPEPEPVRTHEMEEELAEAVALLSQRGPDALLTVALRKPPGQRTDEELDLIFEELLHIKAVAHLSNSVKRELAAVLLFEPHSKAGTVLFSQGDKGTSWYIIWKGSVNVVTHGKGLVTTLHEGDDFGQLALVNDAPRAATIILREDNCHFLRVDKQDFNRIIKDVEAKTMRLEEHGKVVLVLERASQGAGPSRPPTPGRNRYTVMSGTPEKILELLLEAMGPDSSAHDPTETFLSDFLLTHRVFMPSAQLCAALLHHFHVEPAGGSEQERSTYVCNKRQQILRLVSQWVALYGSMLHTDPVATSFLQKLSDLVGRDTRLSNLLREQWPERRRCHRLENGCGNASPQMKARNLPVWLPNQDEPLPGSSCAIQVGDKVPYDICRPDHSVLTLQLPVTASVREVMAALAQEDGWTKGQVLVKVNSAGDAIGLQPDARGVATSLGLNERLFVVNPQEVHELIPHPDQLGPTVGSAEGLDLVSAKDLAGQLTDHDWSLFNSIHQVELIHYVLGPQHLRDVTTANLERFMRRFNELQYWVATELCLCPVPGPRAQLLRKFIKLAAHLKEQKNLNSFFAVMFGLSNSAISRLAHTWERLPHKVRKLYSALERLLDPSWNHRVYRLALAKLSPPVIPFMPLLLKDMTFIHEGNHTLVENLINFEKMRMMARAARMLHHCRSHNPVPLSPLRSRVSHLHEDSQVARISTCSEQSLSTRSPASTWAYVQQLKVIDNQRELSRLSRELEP
On the technique in general: qHTS replaces the single test concentration by a dilution series.

Assay [2] has the same target. In words: Confirmatory qHTS for agonist of cAMP-regulated guanine nucleotide exchange factor 3 (EPAC1) (AID 1645881).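 Also: EPAC1 catalysed release of BODIPY-GDP from Rap1B seen as fluorescence loss; 100% = effect of cAMP agonist control; nearly all actives have a fitted effect of over 75% in size.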
Assay [3] has as its target Rap guanine nucleotide exchange factor 4 (Homo sapiens) (UniProt Q8WZA2). The assay can be described thus: Confirmatory qHTS for agonist of cAMP-regulated guanine nucleotide exchange factor 4 (EPAC2) (AID 1645884).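 Also: nucleotide exchange releases bodipy-GDP from Rap1 and this lowers its fluorescence; % is scaled to controls: 0 for no effect and ±100 for the full control effect; nearly all actives have a fitted effect of over 65% in size.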
A short description of assay [4]: Primary qHTS for inhibitors of nuclear receptor binding SET domain protein 2 (NSD2) in an RCH-ACV wild type WT cells (2C) (AID 1645877). Also: nearly all actives have a fitted effect of over 70% in size. Also: potency is read from the fitted curve at half-maximal effect.
For assay [5], the target named is Phospholipid hydroperoxide glutathione peroxidase GPX4 (Homo sapiens) (UniProt P36969). In words: Primary qHTS Assay for Inhibitors of Recombinant Selenoprotein Glutathione Peroxidase 4 (GPX4) (AID 1845192). Also: series mostly up to about 50 µM; % is scaled to controls: 0 for no effect and ±100 for the full control effect; nearly all actives have a fitted effect of over 65% in size. Summed up:
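NADPH consumption followed by fluorescence at 340/450 nm, t=0 and after 15 min at room temperature. Reaction started with cumene hydroperoxide (0.5 mM final) after 30 min compound–GPX4 preincubation; final 200 nM GPX4, 100 nM GR, 1 mM GSH, 0.5 mM NADPH.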

A short description of assay [6]: qHTS drug screen for cell cycle checkpoint inhibitors in PARPi-resistant BRCA-mutant ovarian cancer cell lines. (AID 1963452; calls by dose curve). The following applies: PEO1/OlaR viability, CellTiter-Glo luminescence, 96 h, stronger effect = lower value. The procedure, abridged:
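PEO1, PEO4 and PEO1/OlaR ovarian cancer cells, 600 per well, exposed 96 h at 37C to a dilution series. Viability read by CellTiter-Glo luminescence, normalized to DMSO and empty wells; activity summarized as Z-AUC.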

In assay [7] the target is Glutathione peroxidase 1 (Homo sapiens) (UniProt P07203). The assay can be described thus: Primary qHTS Assay for Inhibitors of Recombinant Selenoprotein Glutathione Peroxidase 1 (GPX1) (AID 1845191). Also: nearly all actives have a fitted effect of over 65% in size. Summed up:
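NADPH consumption tracked by fluorescence at 340/450 nm between t=0 and t=15 min, room temperature. Final mix: 10 nM GPX1, 100 nM glutathione reductase, 1 mM GSH, 0.5 mM NADPH, 0.5 mM cumene hydroperoxide, 0.01% BSA; 30 min compound–enzyme preincubation.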

The target in assay [8] is Rap guanine nucleotide exchange factor 4 (Homo sapiens) (UniProt Q8WZA2). The assay can be described thus: Confirmatory qHTS for antagonist of cAMP-regulated guanine nucleotide exchange factor 4 (EPAC2) (AID 1645885). Also: nearly all actives have a fitted effect of over 25% in size. Also: potency is read from the fitted curve at half-maximal effect.
Sequence of Rap guanine nucleotide exchange factor 4 (Homo sapiens) (Q8WZA2 whole entry, looked up, the tested form may be a part): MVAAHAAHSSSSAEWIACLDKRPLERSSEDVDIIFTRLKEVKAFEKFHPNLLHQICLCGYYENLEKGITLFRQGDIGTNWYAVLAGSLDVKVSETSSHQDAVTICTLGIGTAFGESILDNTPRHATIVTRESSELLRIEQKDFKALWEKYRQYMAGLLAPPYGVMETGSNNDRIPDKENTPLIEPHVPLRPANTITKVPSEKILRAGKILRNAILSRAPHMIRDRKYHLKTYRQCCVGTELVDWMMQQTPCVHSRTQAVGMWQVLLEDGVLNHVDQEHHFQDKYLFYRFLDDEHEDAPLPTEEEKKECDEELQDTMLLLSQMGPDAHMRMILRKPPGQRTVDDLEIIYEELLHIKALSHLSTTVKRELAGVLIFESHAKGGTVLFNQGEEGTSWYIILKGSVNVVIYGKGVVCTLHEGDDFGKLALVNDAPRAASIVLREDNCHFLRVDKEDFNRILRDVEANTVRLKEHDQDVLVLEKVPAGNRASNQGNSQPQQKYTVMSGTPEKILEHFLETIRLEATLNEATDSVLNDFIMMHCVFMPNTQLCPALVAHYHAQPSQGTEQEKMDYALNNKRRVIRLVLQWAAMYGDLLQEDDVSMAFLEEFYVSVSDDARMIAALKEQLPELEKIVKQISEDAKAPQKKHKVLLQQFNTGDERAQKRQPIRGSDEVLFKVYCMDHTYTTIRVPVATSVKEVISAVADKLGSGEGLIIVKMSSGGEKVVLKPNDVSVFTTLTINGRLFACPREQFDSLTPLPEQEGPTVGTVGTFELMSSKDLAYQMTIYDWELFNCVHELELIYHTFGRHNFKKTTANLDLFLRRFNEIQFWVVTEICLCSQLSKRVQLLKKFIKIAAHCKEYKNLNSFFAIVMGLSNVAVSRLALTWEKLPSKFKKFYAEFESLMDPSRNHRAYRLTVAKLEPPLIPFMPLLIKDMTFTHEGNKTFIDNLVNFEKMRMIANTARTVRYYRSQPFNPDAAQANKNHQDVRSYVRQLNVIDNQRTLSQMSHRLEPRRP
[9] abbreviates: measured here: PEO1 parental Z-AUC.

Sequence of Glutathione peroxidase 1 (Homo sapiens) (P07203 whole entry, looked up): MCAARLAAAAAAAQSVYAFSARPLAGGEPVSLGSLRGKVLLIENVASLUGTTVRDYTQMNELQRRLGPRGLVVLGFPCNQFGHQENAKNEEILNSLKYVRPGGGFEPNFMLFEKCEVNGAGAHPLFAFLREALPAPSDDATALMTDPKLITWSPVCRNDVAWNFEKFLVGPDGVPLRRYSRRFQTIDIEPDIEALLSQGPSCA
Sequence of Phospholipid hydroperoxide glutathione peroxidase GPX4 (Homo sapiens) (P36969 whole entry, looked up): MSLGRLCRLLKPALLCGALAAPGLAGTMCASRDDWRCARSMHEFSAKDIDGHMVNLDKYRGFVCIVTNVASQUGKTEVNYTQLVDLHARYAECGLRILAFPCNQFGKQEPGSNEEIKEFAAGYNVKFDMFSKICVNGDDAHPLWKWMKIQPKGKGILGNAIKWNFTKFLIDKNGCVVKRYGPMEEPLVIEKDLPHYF

`CC(C)(C)[C@H]1CCC(=O)N([C@H](CN=[N+]=[N-])Cc2ccccc2)CC1`: the Potency result in assay [1], in assay [2] and in assay [3] was “inactive” throughout.

For `Cc1cc(C(=O)NCc2nc(-c3cccc(NC(=O)c4ccccc4)c3)oc2C)nc(C)n1`, the Potency entry in assay [1], in assay [2] and in assay [3] was “inactive” each time.

On to `Cc1ccc(C2SCC(=O)N2Cc2ccccc2)cc1` (centres undefined), for which the Potency result in assay [1], in assay [2] and in assay [3] was “inactive” in each case.

With `COc1ccc(SC[C@H](Cc2ccccc2)N2CC[C@@H](C)CCC2=O)cc1`, the Potency result in assay [1] was “inactive”.

On to `O=C(CN1Cc2ccccc2OC(c2ccsc2)C1)N1CCN(Cc2ccc3c(c2)OCO3)CC1` (centres undefined), for which the Potency result in assay [1], in assay [2] and in assay [3] was “inactive” in each case.

In the case of `Cc1ccc2c(/C=C/c3ccc(N(C)C)cc3)ccnc2c1C`, the Potency result in assay [1], in assay [2] and in assay [3] was “inactive” in each case.

With `CNC(=O)CCc1cc(-c2ccc(-c3ccc(C(F)(F)F)cc3)cc2)n(-c2ccc(N3CCNCC3)cc2)n1`, the Potency entry in assay [4] and in assay [5] was “inactive” each time. Moreover, the Z-AUC in assay [6] is 1.07 (inactive); in assay [6] (setting [9]), -0.284; in assay [6] (measured here: PEO4 Z-AUC), 0.197.

For `Cc1[nH]c2ccccc2c1/C=C/c1ccc2ccccc2n1`, the Potency entry in assay [1], in assay [2] and in assay [3] was “inactive” in each case.

Consider `CCc1ccc2nc(Nc3cc(Cc4ccccc4)nc(NC4CCC(O)CC4)n3)sc2c1` (centres undefined), for which, in assay [4], the Potency was 23.5 µM (active). Further, in assay [7], the Potency entry was “inactive”. For the same compound, the Z-AUC in assay [6] was -0.86 (inactive); in assay [6] (setting [9]), -0.737; in assay [6] (measured here: PEO4 Z-AUC) it was -0.703.

Regarding `Cc1ccc2nccc(/C=C/c3ccc(N(C)C)cc3)c2c1`, the Potency result in assay [1], in assay [2] and in assay [3] was “inactive” in each case.

As for `COCCN(CCOC)c1nc(-c2ccccc2)nc2ccccc12`, the Potency entry in assay [1], in assay [2] and in assay [3] was “inactive” in each case.

With `O=C(O)CNC(=O)c1ncc(-c2cccc(Cl)c2)cc1O`, the Potency result in assay [4] and in assay [7] was “inactive” throughout. The Z-AUC in assay [6] was -0.0287 (inactive); in assay [6] (setting [9]), 0.803; in assay [6] (measured here: PEO4 Z-AUC), 0.828.

As for `Cc1cc(O[C@@H](CCC(F)(F)F)c2ccc(C(=O)NCCC(=O)O)cc2)cc(C)c1-c1ccc(C(C)(C)C)cc1`, the Potency entry in assay [4] and in assay [7] was “inactive” each time. The Z-AUC in assay [6] was 0.000666 (inactive); in assay [6] (setting [9]) it was 0.0877; in assay [6] (measured here: PEO4 Z-AUC), -0.261.

On to `COc1ccc(Cl)cc1NC(=O)CN(C)Cc1cccs1`, for which the Potency entry in assay [1] and in assay [2] was “inactive” throughout.

As to `Nc1cc(N)cc(N)c1`, the Potency in assay [1] was 28 µM (active).

Regarding `COc1cccc(CN(C)C(=O)c2cnn(-c3ncc4c(n3)-c3ccccc3CCC4)c2C)c1`, the Potency result in assay [1], in assay [2] and in assay [3] was “inactive” each time.

Take `CN1CCN(CCCNc2ncc(Cl)c(-c3cc4c(C(=O)NC5CC5)cccc4s3)n2)CC1`: the Potency in assay [4] is 23.5 µM (active). Further, the Potency result in assay [7] is “inactive”. In addition, the Z-AUC in assay [6] is -0.322 (inactive); in assay [6] (setting [9]), -0.452; in assay [6] (measured here: PEO4 Z-AUC), -0.0901.

As for `Cc1cccc(N(C(=O)c2csnn2)C(C(=O)NCc2ccccc2)c2cccs2)c1` (centres undefined), the Potency entry in assay [1], in assay [2] and in assay [3] was “inactive” throughout.

In the case of `CN(CCc1ccccc1)C(=O)c1cc(COc2cccc(C(F)(F)F)c2)on1`, the Potency entry in assay [1], in assay [2] and in assay [3] was “inactive” in each case.

For `C[C@@H]1CC2C3C[C@H](F)C4=CC(=O)C=C[C@]4(C)[C@@]3(F)[C@@H](O)C[C@]2(C)[C@@]1(OC(=O)c1ccco1)C(=O)SCF` (some centres undefined), the Potency entry in assay [4] and in assay [7] was “inactive” each time. Further, the figures for the Z-AUC in assay [6], in assay [6] (setting [9]) and in assay [6] (measured here: PEO4 Z-AUC) were 0.16 (inactive), 0.658 and -0.282, respectively.

On to `Cc1ccc(CN2C(=O)CSC2c2ccc(F)cc2)cc1` (centres undefined), for which the Potency entry in assay [1], in assay [2] and in assay [3] was “inactive” each time.

For the compound `C(=C\c1ccnc2ccccc12)/c1ccc2ccccc2n1`, the Potency result in assay [1], in assay [2] and in assay [3] was “inactive” in each case.

Take `COc1ccc(N2CCN(C3CCCCC3NS(=O)(=O)c3ccccc3)CC2)cc1` (centres undefined): the Potency result in assay [1], in assay [2] and in assay [3] was “inactive” in each case. Further, the Potency in assay [8] was 16.9 µM (active).

Regarding `C(=C\c1nccc2ccccc12)/c1ccc(N2CCOCC2)cc1`, the Potency result in assay [1], in assay [2], in assay [3] and in assay [8] was “inactive” each time.

As for `CC(=O)CCc1oc2ccc(C)cc2c1-c1ccccc1`, the Potency result in assay [1], in assay [2], in assay [3] and in assay [8] was “inactive” in each case.

In the case of `C/C(CC(=O)Nc1ccc2ccccc2c1)=N\NC(=O)c1cnccn1`, the Potency entry in assay [1], in assay [2], in assay [3] and in assay [8] was “inactive” throughout.

As to `CCc1ccccc1NC(=O)CCC(=O)N1CCN(C(C)=O)CC1`, the Potency result in assay [1], in assay [2], in assay [3] and in assay [8] was “inactive” in each case.

For the compound `CCCCN(Cc1ccc(C(=O)N[C@H](C(=O)O)C(C)C)cc1)C(=O)C(c1ccccc1)c1ccccc1`, the Potency result in assay [1], in assay [2] and in assay [8] was “inactive” in each case. Moreover, the activation in assay [3] is 8.93% [at 17.1 µM, percent relative to cAMP agonist control] (inactive).

In the case of `COc1ccccc1CNC(=O)CSc1ccc(-c2cccs2)nn1`, the Potency result in assay [1], in assay [2], in assay [3] and in assay [8] was “inactive” each time.

As to `COc1cccc(OC)c1NC(=O)c1ccc(-c2cc(Cl)ccc2Cl)o1`, the Potency result in assay [1], in assay [2], in assay [3] and in assay [8] was “inactive” throughout.

`CCC(C(=O)Nc1cc(OC)ccc1OC)n1nc(-c2ccccc2)c2c(c1=O)CCCC2` (centres undefined): the Potency entry in assay [1], in assay [2], in assay [3] and in assay [8] was “inactive” in each case.

In the case of `COc1ccc(Cl)cc1NC(=O)CN(C)C(=O)c1cc2c(s1)CCC(C)C2` (centres undefined), the Potency result in assay [1], in assay [2], in assay [3] and in assay [8] was “inactive” in each case.

With `C1=Cc2ccccc2/C1=C\c1ccc2c(c1)OCO2`, the Potency result in assay [1], in assay [2], in assay [3] and in assay [8] was “inactive” in each case.

Consider `C#C[C@]1(OC(C)=O)CCC2C3CCC4=CC(=O)CC[C@@H]4C3CC[C@@]21C` (some centres undefined), for which the Potency entry in assay [1], in assay [2] and in assay [3] was “inactive” throughout. Further, in assay [8], the Potency was 39.3 µM (active).

Take `Cc1nc(C)n(CC(=O)NCC2Cc3cc(-c4cccc(OC(F)(F)F)c4)ccc3O2)n1` (centres undefined): the Potency entry in assay [1], in assay [2] and in assay [3] was “inactive” in each case. In addition, in assay [8], the Potency was 44.1 µM (active).

On to `CC(c1ccc(N(C)C)cc1)c1ccnc2ccccc12` (centres undefined), for which the Potency entry in assay [1], in assay [2], in assay [3] and in assay [8] was “inactive” each time.

The values above are taken from PubChem BioAssay (NCATS).
